# Laboratory results published in PubChem BioAssay AID652054 (National Center for Advancing Translational Sciences (NCATS), 2013).
# Out of some 360,000 compounds screened, about 9,100 (2.5%) were called active. About 4% were inconclusive and are not listed. Cut-off read from the data, not from the text of the source: active = max response below about -50%; inconclusive = no clear call, values can overlap the other calls; inactive = above that. The sample as a whole holds a higher share of actives than the screen did.
# Target: D(3) dopamine receptor (Homo sapiens) (UniProt P35462)
# Sequence (P35462 whole entry, looked up): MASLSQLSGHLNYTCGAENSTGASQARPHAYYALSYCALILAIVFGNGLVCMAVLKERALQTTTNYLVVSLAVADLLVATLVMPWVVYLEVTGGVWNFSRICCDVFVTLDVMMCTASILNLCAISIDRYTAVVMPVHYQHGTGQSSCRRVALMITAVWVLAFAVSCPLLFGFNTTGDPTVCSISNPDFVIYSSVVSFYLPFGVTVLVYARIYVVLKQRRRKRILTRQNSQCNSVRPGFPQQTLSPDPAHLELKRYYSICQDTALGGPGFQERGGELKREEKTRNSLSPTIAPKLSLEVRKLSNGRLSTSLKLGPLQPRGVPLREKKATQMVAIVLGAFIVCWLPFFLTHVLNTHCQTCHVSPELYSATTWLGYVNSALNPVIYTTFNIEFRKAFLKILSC
# Test: qHTS of D3 Dopamine Receptor Antagonist: qHTS
# Conditions: D3R cells, DiscoveRx beta-arrestin luminescence, antagonist mode; hits give low values
# In short: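 Cells expressing the human receptor were seeded at 1500 cells/well, incubated overnight at 37 degrees C in 5% CO2, then exposed to library compounds with dopamine controls for 90 minutes at 37 degrees C before luminescent detection.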
# % is set by controls: 0 for no effect and ±100 for the full control effect.
row,SMILES,"max response, negative = inhibition"
1,Cc1ccc(NC(=S)N(Cc2ccco2)C(C)c2cccs2)cc1 (stereo unspecified),10.5% (inactive)
2,CCOC(=O)C1=C(c2ccc(OC)cc2)C(=O)c2ccccc2C1=O,-64% (active)
3,COc1ccc(Br)c(Cn2c(C)c(C(=O)NCc3cccs3)sc2=O)c1,-59.3% (active)
4,COc1ccccc1NC(=O)C(CC(=O)O)Cc1cc(C)cc(C)c1 (stereo unspecified),-7.58% (inactive)
5,CN(Cc1ccccc1)C(=O)CCC1CCN(C(=O)c2ccco2)CC1,13.8% (inactive)
6,CCc1cccc(C)c1NC(=O)COC(=O)CC1CCCC1,-10.7% (inactive)
7,CCCNC(=O)C1(C)CCN(C(=O)c2ccccc2OC(F)(F)F)C1 (stereo unspecified),7.72% (inactive)
8,O=[N+]([O-])c1ccc(N(CCO)Cc2ccccc2)c([N+](=O)[O-])c1,5.91% (inactive)
9,CCOc1ccc(CN2CCN(Cc3ccc4cc(F)ccc4n3)CC2CCO)cc1 (stereo unspecified),-27.2% (inactive)
10,CCC1CCC/C1=N\NC(=O)c1ccc(Cl)cc1 (stereo unspecified),-14% (inactive)
11,CC(Oc1ccccc1[N+](=O)[O-])C(=O)N/N=C/c1ccoc1 (stereo unspecified),-27.6% (inactive)
12,CC1(C(=O)NS(=O)(=O)c2ccc(C#N)cc2)CCN1C(=O)c1ccc(C2CCCCC2)cc1 (stereo unspecified),-14.3% (inactive)
13,CCN(CC)S(=O)(=O)c1cc([N+](=O)[O-])ccc1NNC(=O)Nc1ccccc1,-56.2% (active)
14,CC(=O)C[C@@H]1OC[C@H](C)N1S(=O)(=O)c1ccc(C)cc1,1.58% (inactive)
15,CC1CC(C)CN(C/C=C/c2ccccc2[N+](=O)[O-])C1 (stereo unspecified),-73.4% (active)
16,CC(=O)Nc1ccc(OCC(O)CN2CCN(c3ccccc3Cl)CC2)cc1 (stereo unspecified),-66.4% (active)
17,CCC(=O)c1ccc(OCC(O)CN2CC(C)OC(C)C2)cc1 (stereo unspecified),-54.2% (active)
18,Cc1cc(N/N=C\c2ccc(Br)cc2)nc(-n2nc(C)cc2C)n1,-54.3% (active)
19,CC(C)N=C1CCCC1C(=S)SSC(=S)C1CCCC1=NC(C)C (stereo unspecified),-68.8% (active)
20,O=C(Nc1cc(S(=O)(=O)Nc2ccc(Cl)cc2)ccc1O)c1ccc(F)cc1F,-59.6% (active)
21,Cn1cc(Cl)c(C(=O)NNC(=S)Nc2cccc(Cl)c2)n1,-24.3% (inactive)
22,COc1ccc(-c2csc(Nc3cccc(C)n3)n2)cc1OC,42.5% (inactive)
23,O=C(CCN1CCCO1)N1CCCC(N2CCN(c3cccc(C(F)(F)F)c3)CC2)C1 (stereo unspecified),-5.11% (inactive)

row,SMILES,"max response, negative = inhibition"
1,CC[C@@]12C(=O)N(c3ccccc3)C(=O)N1[C@H](c1ccc(Br)cc1)[C@@H]1C(=O)N(C(C)(C)C)C(=O)[C@@H]12,-54% (active)
2,COc1ccc(C2C(C#N)=C(N)Oc3n[nH]c(C)c32)cc1CN1CCN(c2ccc(F)cc2)CC1 (stereo unspecified),-95% (active)
3,CNC(=O)C[C@H]1C(=O)N(Cc2ccccc2)C[C@@H]1CSC,-17.4% (inactive)
4,c1ccc(C(c2ccccc2)N2CCN(Cc3nnnn3C3CCCCC3)CC2)cc1,-13.5% (inactive)
5,O=C1NC[C@@H](CCCCN2CCN(CCc3ccc(O)cc3)C(=O)C2=O)N(CC2CCCCC2)C1=O,0% (inactive)
6,COc1ccc(CN2C(=O)C(CC(=O)NCCN3CCOCC3)CC(C(=O)N(C(C)C)C(C)C)=C2C)cc1 (stereo unspecified),10.3% (inactive)
7,COc1ccc(OCCCCN2CCC(C)CC2)cc1,-66.8% (active)
8,CCOC(=O)N1CCN(CCC(=O)Nc2cc(OC)ccc2OC)CC1,2% (inactive)
9,O=C(Cn1c(=O)sc2ccccc21)Nc1ccc2c(c1)OCCO2,7.52% (inactive)
10,CCc1nc(NCCO)c(C#N)c2c1CCCC2,-13.6% (inactive)
11,CO[C@@H]1CN(C)C(=O)c2cc(NC(=O)Nc3cc(F)ccc3F)ccc2OC[C@H](C)N(C(=O)c2ccccn2)C[C@@H]1C,-21.4% (inactive)
12,CCC(=O)c1ccc(OCC(O)CN2C(=O)NC(C)(C)C2=O)cc1 (stereo unspecified),0% (inactive)
13,Clc1ccccc1Nc1nc(NCc2cccs2)nc2ccsc12,31.9% (inactive)
14,COCCSc1nnc(NC(=O)CCS(=O)(=O)Cc2ccccc2)s1,0.795% (inactive)
15,Cc1ccc(NC(=O)c2ccc(CSc3ncnc4nc[nH]c34)cc2)c(C)c1,-9.41% (inactive)
16,CC1CCN(CCC(=O)Nc2ccccc2)CC1,-0.851% (inactive)
17,CN(C)CCCOc1ccc(-c2ccc3nccn3c2)cn1,1.66% (inactive)
18,CC1(C(=O)NCC2CCOCC2)Cc2c(-c3cccc(C(N)=O)c3)ccnc2O1 (stereo unspecified),-8.42% (inactive)
19,O=C(CSc1nnc(-c2cccnc2)n1Cc1ccco1)c1ccc(Cl)c(Cl)c1,25.5% (inactive)
20,O=C(CCc1ccc(O)cc1)NN=Cc1cc(Br)ccc1O,-3.37% (inactive)
21,CCN(CC)C(=O)C1=C(C)N(Cc2ccc(OC)cc2)C(=O)C(CC(=O)NCCCCc2ccccc2)C1 (stereo unspecified),17.3% (inactive)
22,CCN(CC)CCNCc1ccc(OCc2ccc(Cl)nc2)c(OC)c1,-23.1% (inactive)
23,OC(c1ccc(Cl)c(F)c1)c1ncc(-c2ccccc2Cl)[nH]1 (stereo unspecified),-18% (inactive)

row,SMILES,"max response, negative = inhibition"
1,CCCC(=O)N1CCC1(C)C(=O)NCc1ccc(SC)cc1 (stereo unspecified),-2.93% (inactive)
2,COc1ccc(COC[C@H](CC(C)C)N2CCN(C(=O)c3cccc(C(F)(F)F)c3)CCC2=O)cc1,0% (inactive)
3,CC(C)NC(=O)N1Cc2cc(C(=O)NCC(F)(F)F)nc(-c3cccc(-c4cc5ccccc5o4)c3)c2[C@@H]1CCO,18.7% (inactive)
4,CCOC(=O)C(C)n1cnc2c(nnn2-c2cccc(OC)c2)c1=O (stereo unspecified),-57.8% (active)
5,Cc1ccc(S(=O)(=O)N2[C@@H](Cc3ccccc3)CO[C@H]2CC(=O)OCc2ccccc2)cc1,-24.9% (inactive)
6,COc1ccc(CNC(=O)c2c(C)cc(=O)oc2C)cc1OC,2.8% (inactive)
7,O=C1C=C(c2cccc(Cl)c2O)C[C@@H](c2ccc(F)cc2)C1,-58.3% (active)
8,O=C(c1ccc(Br)o1)N1CCN(CCOc2ccccc2)CC1,27.8% (inactive)
9,O=C(Nc1ccc(OCCO)cc1)c1csc([C@H]2C[C@H](O)[C@@H](CO)O2)n1,-7.51% (inactive)
10,CCNC(=O)C1(C)CCCN(C(=O)c2c(C)noc2C)C1 (stereo unspecified),0% (inactive)
11,C=CCNC(=S)N1CCc2[nH]c3ccccc3c2C1,-14.7% (inactive)
12,Cc1ccc(NS(=O)(=O)c2ccc(N/N=C/c3ccccc3OCC(=O)O)c([N+](=O)[O-])c2)c(C)c1,-17% (inactive)
13,CS(=O)(=O)c1cccc(-c2ccc3nncn3c2)c1,-15.7% (inactive)
14,CN(C)c1cccc(NC(=O)c2ccc(-c3ccc(F)c(F)c3)c3ccoc23)c1,-0.987% (inactive)
15,O=C(CN1C(=O)NC2(CCc3ccccc32)C1=O)NC1CCCCC1 (stereo unspecified),-24.4% (inactive)
16,COc1ccc(-c2nc(CS(=O)(=O)CC(=O)NCc3cccc(Br)c3)c(C)o2)cc1,8.07% (inactive)
17,O=C(NCc1ccc2c(c1)OCO2)c1sccc1Br,10.4% (inactive)
18,O=C(Nc1ccc(C2CC2(Cl)Cl)cc1)c1cccc([N+](=O)[O-])c1 (stereo unspecified),-14.6% (inactive)
19,Cc1nc2c(OCc3ccc(Cl)cc3)cccn2c1N(C)Cc1cccs1,-0.327% (inactive)
20,COc1cc(CNc2ncnc3c2ncn3[C@H]2CN(Cc3cccs3)C[C@@H](CO)O2)cc(OC)c1OC,13% (inactive)
21,CC(=O)Nc1cncc(-c2ccccc2CO)n1,10.6% (inactive)
22,O=C(NCCN1CCOCC1)c1ccc2c(c1)N(Cc1cccc(Cl)c1)C(=O)c1ccccc1S2(=O)=O,-29.4% (inactive)
23,CN1CCN(CCCCOc2cccc3ccccc23)CC1,-59% (active)

row,SMILES,"max response, negative = inhibition"
1,O=C(CCCNS(=O)(=O)c1cccc2nsnc12)NCCN1CCN(c2ccccc2F)CC1,-84.7% (active)
2,Cc1ccc(S(=O)(=O)N2CCC(=O)N([C@H](COCc3ccccc3)Cc3ccccc3)CC2)cc1,-4.09% (inactive)
3,CCc1ccc(N(CC)c2ncnc3nc[nH]c23)cc1,-11.5% (inactive)
4,COc1ccc(C(CNC(=O)c2ccc(S(=O)(=O)Nc3ccccc3C)cc2)N2CCOCC2)cc1 (stereo unspecified),-0.45% (inactive)
5,CN(CC(=O)NC1CCN(Cc2ccccc2)CC1)S(=O)(=O)c1ccc(Cl)s1,-58.6% (active)
6,COc1cccc(OCC(=O)NNC(=O)c2cnccn2)c1,-0.611% (inactive)
7,CC(C)C[C@H]1CNC(=O)C(=O)N1C[C@@H]1CCCN1C[C@H](Cc1ccccc1)N1C[C@H](CC(C)C)N(CC2CCCCCC2)C(=O)C1=O,-0.867% (inactive)
8,CCOC(=O)C(C(=O)c1ccccc1)C(c1ccccc1)c1nccc2ccccc12 (stereo unspecified),-11.4% (inactive)
9,CCOC(=O)C(=Cc1ccccc1OC)C(=O)OCC,-20.5% (inactive)
10,COc1ccc(-c2cc(NC=O)c3ncc(-c4ccccc4)n3c2)cc1OC,-15.4% (inactive)
11,COc1ccccc1NC(=S)N1CCN(C(c2ccccc2)c2ccccc2)CC1,-5.17% (inactive)
12,O=[N+]([O-])c1c(NCCO)cc(Sc2nc3ccccc3s2)c2nonc12,-81.4% (active)
13,COc1ccc(S(=O)(=O)N2CCC(C(=O)NCCC(=O)NCCc3cccc(F)c3)CC2)cc1,9.47% (inactive)
14,N#Cc1ccc(-c2ccc3nccn3c2)cc1,21.2% (inactive)
15,C[C@H](CO)N1C[C@H](C)[C@@H](CN(C)Cc2ccc3c(c2)OCO3)OCc2cnnn2CCCC1=O,9.24% (inactive)
16,NC(=O)CSc1nnc(-c2cccc(S(=O)(=O)N3CCOCC3)c2)o1,-19.7% (inactive)
17,Cc1cc(C)nc(N(C#N)CC(=O)Nc2ccccc2)n1,-15.5% (inactive)
18,COc1ccc(CN2C(=O)C(CC(=O)NCc3cccc4ccccc34)CC(C(=O)N3CCOCC3)=C2C)cc1 (stereo unspecified),-2.29% (inactive)
19,O=C(Cn1cnc2c(nnn2-c2ccccc2)c1=O)N1CCC(Cc2ccccc2)CC1,-67.4% (active)
20,Cc1ccc(-c2nnc(CN3CCN(C)CC3)o2)cc1,0% (inactive)
21,O=C(Cc1ccccc1)N/N=C/c1ccc(Cl)cc1Cl,-15.7% (inactive)
22,O=C(C[n+]1ccc2c(c1)nnn2-c1ccccc1)c1ccc(Cl)cc1,-54.4% (active)
